Ba/F3 V617F tox: lowers viability of Ba/F3 cells expressing EpoR and JAK2V617F | ATP luminescence | inhibition, % at 5.6 µM | 220,000 tested, 1.1% active | AID 1446;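 active = inhibition above the campaign mean plus 3 SD over all tested compounds, cut at about 24% in these data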;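 note: cytokine-independent growth of Ba/F3 cells driven by EpoR plus mutant JAK2; 0% = DMSO-treated cells and 100% = JAK inhibitor I control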
BaF3 tox: reduces parental Ba/F3 cell viability, JAK2V617F counter-screen. CellTiter-Glo ATP luminescence. inhibition, % at 5.6 µM. 220,000 tested, 1.1% active. AID 1486;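 active = inhibition above a per-campaign cutoff, the mean inhibition of all tested compounds plus 3 SD, cut at about 27% in these data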;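 note: 0% = DMSO wells and 100% = JAK Inhibitor I control wells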
APP 5UTR inh: APP translation inhibition; SH-SY5Y APP 5'UTR-luciferase reporter, luminescence; inhibition, % at 2 µM; 190,000 tested, 0.82% active; AID 1285;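 active = inhibition above a set limit, derived from the sample mean plus 3 SD, cut at about 45% in these data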
KLF5 inh: kruppel-like factor 5 inhibition; 290,000 tested, 0.23% active; DLD-1 KLF5 promoter-luciferase reporter, luminescence; AID 1700; inhibition, % at 5 µM;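 active = inhibition above a per-plate limit of that plate's mean compound inhibition plus 3 SD, cut at about 60% in these data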;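 note: 0% = DMSO wells and 100% = LY294002 at 200 µM; higher means less KLF5 promoter-driven luciferase light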
IEC-6 cytotox: kills IEC-6 intestinal cells in KLF5 counter-screen. IEC-6 cytotoxicity, luminescence viability. inhibition, % at 5 µM. 290,000 tested, 0.78% active; in the data active = inhibition above about 22%;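 note: 0% = plate median of test compound wells and 100% = cytotoxic reference compound wells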
aSyn 5UTR inh: 5' untranslated region of α-synuclein, MLPCN primary screen; alpha-synuclein 5'UTR reporter, inhibitor activity; inhibition, % (tested at 7.5 µM); 300,000 tested, 0.82% active; in the data active = inhibition above about 60%;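 note: H4 neuroglioblastoma cells stably carrying SNCA 5'UTR luciferase fusion; 0% = DMSO wells and 100% = positive control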
Starred values were filed as active, the others as inactive; x = not tested or not shown. Most compounds without a hit are left out; they make up all but 2.2% or so of the library.

SMILES	Ba/F3 V617F tox	BaF3 tox	APP 5UTR inh	KLF5 inh	IEC-6 cytotox	aSyn 5UTR inh
C=CCn1c(=O)c(C(=O)NCc2ccccc2Cl)c(O)c2ccccc21	x	x	x	-15.7	-6.9	-18.4
N#C/C(=C\c1ccc(OCc2ccc(C(=O)O)cc2)cc1)C(=O)N1CCOCC1	1.7	8.3	55.8*	40.1	-0.4	93.0*
O=C(CC(=O)NN=C1CCCCCC1)NCc1cccnc1	-0.1	5.8	0.9	-6.5	1.6	-3.1
Cc1ccc([N+](=O)[O-])cc1NC(=O)Nc1cccc(F)c1	39.5*	36.8*	x	-36.3	10.8	25.8
O=C(Nc1ccc(S(=O)(=O)N2CCOCC2)cc1)c1ccc(Cl)cc1Cl	x	x	x	-25.6	-4.1	-3.9
CCN(C1CCCCC1)S(=O)(=O)c1ccc(S(=O)(=O)NCc2ccncc2)cc1	44.6*	55.1*	-18.6	-6.0	18.2	-8.3
CCSc1nnc(NC(=O)c2nc(S(=O)(=O)Cc3ccc(F)cc3)ncc2Cl)s1	x	x	x	-6.5	-5.6	10.3
O=S(=O)(c1cccs1)N1CCN(Cc2nc3ccccc3s2)CC1	1.6	5.1	-5.4	-0.9	5.4	-7.3
C=CC[n+]1c(-c2ccc(Cl)cc2Cl)csc1Nc1ccc(NC(C)=O)cc1	2.2	2.7	16.4	11.0	6.5	94.4*
Cc1ccc(S(=O)(=O)N2CCC(NC(=O)c3ccccc3)CC2)cc1	-0.7	90.0*	7.5	-17.6	4.1	22.6
CC1=CC(=C2C=CC(=O)C=C2)C=C(C)N1C	72.8*	60.2*	x	-14.8	-2.1	0.5
COc1ccc(C(=O)/C=C/C(=O)N(CC(=O)NC2CCCCC2)Cc2ccccc2OC)c(O)c1	-2.9	3.0	74.8*	-21.1	-3.9	-36.2
Cc1ccc(C(=O)CN2C(=O)c3ccccc3S2(=O)=O)cc1	-3.5	-1.5	x	57.2	-1.6	109.4*
Cc1ccc(Nc2cc(C)nc3ncnn23)cc1	x	x	x	-17.3	0.9	9.7
CCOC(=O)C1CCCN(Cc2cc(=O)oc3cc(C)c(C)cc23)C1 (centres undefined)	2.2	82.2*	9.3	-14.8	-0.6	-11.8
CCC(=O)c1ccc(OCC(=O)Nc2nc(-c3cccnc3)cs2)cc1	x	x	x	x	x	-17.2
S=C(Nc1ccc(Cl)cc1)N(CCCN1CCOCC1)Cc1ccco1	36.9*	31.8*	13.7	-12.8	-4.9	9.8
Cn1c(CNC(=O)CNC(=O)Cc2ccc(Cl)cc2)cc(=O)n(C)c1=O	x	x	x	-11.8	1.6	-26.4
CCOc1nc2ccccc2cc1C=O	1.1	5.8	57.0*	-19.2	-3.5	-8.7
COc1cc(NCCCC(C)N)c2ncccc2c1 (centres undefined)	40.7*	35.8*	2.6	-2.5	15.7	9.2
Cc1[nH]c2c(C)cccc2c(=O)c1CN1CCCCCC1	x	x	x	-27.9	0.2	0.8
CC12CCC(=O)N1C(C(=O)NNC(=O)c1ccccc1)CS2 (centres undefined)	x	x	x	x	x	-5.4
O=C(Cc1ccccc1)Nc1ncccc1Cl	x	x	x	x	x	-4.4
COc1ccc(C2/C=C\CN(C(=O)Nc3ccc(C(F)(F)F)cc3)CC(=O)N2Cc2ccc(F)cc2)cc1 (centres undefined)	x	x	x	x	x	71.4*
CCCC(=O)Nc1ccc(C(=O)N/N=C/c2ccc([N+](=O)[O-])o2)cc1	1.7	4.2	96.2*	-18.0	1.3	111.1*
SMILES	Ba/F3 V617F tox	BaF3 tox	APP 5UTR inh	KLF5 inh	IEC-6 cytotox	aSyn 5UTR inh
Cc1cc(C)c(Cc2c(C)nc3c(C(=O)NCc4ccco4)cnn3c2C)c(C)c1	3.3	7.7	-10.9	-14.5	-0.8	7.2
Cc1c(NC(N)=O)c(=O)n(-c2ccccc2)n1C	1.1	79.8*	5.5	5.4	3.6	-8.7
Cc1cc(F)c(F)c(C(=O)N2CCOCC2)c1Cl	2.8	5.1	-1.7	-3.7	2.1	20.4
CCOc1ccc(N(C)S(=O)(=O)c2cc(-c3cc(C)no3)ccc2OC)cc1	x	x	x	2.4	2.7	-1.8
O=Cc1ccccc1OCCOc1ccc([N+](=O)[O-])cc1	-5.0	1.7	-6.3	-3.2	-0.9	-14.5
CCC(CNc1cc(OC)cc2cccnc12)NC1CCCCC1 (centres undefined)	42.7*	27.4*	x	-15.2	2.1	-16.7
N#C/C(=C/c1ccc(N2CCCCCC2)o1)c1ccc(Cl)cc1	0.9	-0.8	-5.8	6.7	0.6	-299.3
COc1cccc(Cn2c(-c3nonc3N)nc3ccccc32)c1	85.8*	79.3*	91.9*	-37.7	8.6	95.8*
Cc1cc(C)n(C(=O)c2ccc([N+](=O)[O-])cc2Cl)n1	x	x	x	-21.8	1.4	5.2
N/C(=N/O)c1ccccc1N1CCC(Cc2ccccc2)CC1	71.7*	68.7*	-44.8	-5.0	-7.9	10.2
COc1ccc(NC(=O)c2cc(-c3ccccc3OC)on2)cc1	3.2	6.4	74.4*	-5.6	8.3	20.2
COc1cccc(CN2CC(C(=O)NCCN3CCOC3=O)CCC2=O)c1 (centres undefined)	x	x	x	-31.3	1.9	-6.7
CCCCCCOc1ccc(C(=O)NCCCn2ccnc2)cc1	2.0	5.6	-20.1	-42.2	1.7	-38.5
CCN1CCN(Cc2ccc(NC(=O)c3ccc(C)c(NC(=O)c4cccc(-c5cn[nH]c(=O)c5)c4)c3)cc2C(F)(F)F)CC1	x	x	x	-9.2	1.7	-7.9
Cc1cc(C[n+]2ncsc2N)c2ncccc2c1	-1.4	-5.1	x	-0.7	0.0	-15.4
CCOc1ccc(NC(=O)CN(C)C(=O)c2ccccc2OCc2c(C)noc2C)cc1OCC	x	x	x	x	x	-5.4
Cc1ccccc1C(=O)Nc1nnc(SCC(=O)NCc2ccco2)s1	x	x	x	-76.8	2.3	-42.9
CCn1c(SCc2ccccc2)nnc1-c1cccs1	40.8*	41.8*	-11.5	-11.0	-10.8	-13.4
C=CCC(C#Cc1ccccc1)[N+](C)(C)CC=C (centres undefined)	40.6*	50.0*	10.0	-20.4	-1.0	-6.8
COc1ccc(OC)c(NC(=O)c2cccc(N3C(=O)C4C5C=CC(C6CC56)C4C3=O)c2)c1 (centres undefined)	x	x	x	-28.8	3.8	-21.7
CCCN1CCCc2cc(CN)ccc21	63.2*	62.8*	-0.3	-12.7	6.0	12.1
C=C(C)CSc1nc2ccccc2[nH]1	-1.6	88.8*	-16.1	-37.7	4.7	-40.9
CCC(=O)N/C(N)=N/c1nc(C)c2cc(OC)ccc2n1	23.1	27.4*	-27.4	-34.9	2.7	-106.5
COc1ccc(Cl)cc1C(Nc1cccnc1)c1ccc2cccnc2c1O (centres undefined)	9.2	0.2	-4.1	57.4	12.1	51.6
CCC(O)c1nc2ccccc2n1CCc1ccccc1 (centres undefined)	x	x	x	-31.7	0.8	1.0
CCOCC(O)CNc1ccccc1 (centres undefined)	-0.5	7.6	1.2	-8.1	1.4	1.8
CC(=O)[C@@]1(O)C(C)CC2C3C=C(C)C4=Cc5c(cnn5-c5ccccc5)C[C@]4(C)C3C(O)C[C@@]21C (some centres undefined)	9.1	-0.1	x	-33.2	27.4*	80.8*
O=C(NCCC1=CCCCC1)C1CCC(CNc2nc(=S)[nH]c3ccccc23)CC1 (centres undefined)	0.6	7.9	18.3	-1.7	-1.8	98.6*

High-throughput results: PubChem BioAssay, several laboratories
